Among all 290,000 compounds or so, about 27,000 (9.3%) were called active. The full list was thinned out, with actives kept by preference. Unmarked numbers belong to inactive results. Rule as the data show it: active = inhibition mostly above about 28% (no sharp cut-off); inactive = mostly below about 43%.

This assay in a line: A qHTS for Small Molecule Inhibitors of Shiga Toxin. Also: 0% is about no effect. The note with it: Vero cells, Shiga toxin protein synthesis inhibition reporter; at 38.7 µM, stronger effect = higher value.
On to `Cc1ccc(S(=O)(=O)N(NC2=NS(=O)(=O)c3ccccc32)C(=O)c2ccccc2)cc1`, for which the inhibition (in general, the drop in the measured response relative to a control, in per cent) is -6.05%.

Regarding `COc1ccc(C(=O)NCC(=O)N/N=C/c2cccnc2)cc1`, the inhibition was -9.22%. With `Cc1cccc(NC(=O)c2sc3nc4c(c(-c5ccco5)c3c2N)CCC4)c1` the figure was -3.76%; with `CN(C(=O)CCNC(=O)Cn1ccc2ccccc2c1=O)c1ccc(Br)cc1`, -19.7%; with `CCc1nnc(NC(=O)CSCc2cc(=O)n3cc(C)sc3n2)s1`, 9.5%. As to `C/C(=N\Nc1cccc(C(=O)O)c1)c1ccc2c(c1)Nc1ccccc1S2`, the inhibition was 77.7% (active).

For `COc1ccc(CCN2CC(C(=O)NCCN3CCNC3=O)CCC2=O)cc1` (stereo not drawn), the inhibition was 1.29%. With `Cc1cccc(C(=O)NCCCN2CCCC2=O)c1` the figure was -5.25%; with `Cc1ccc(-c2cc(C(=O)Nc3nn[nH]n3)c3ccccc3n2)c(C)c1`, -11.6%.

On to `CC1(C(=O)O)CCC(C(=O)Nc2ccc(Cl)c(Cl)c2)C1(C)C` (stereo not drawn), for which the inhibition was -2.66%.

With `CCOC(=O)c1ccc(NC(=O)c2cccnc2)cc1`, the inhibition is 53.7% (active). Turning to `CN(C)c1ccc(/C=C2\NC(=S)N(Cc3ccccc3)C2=O)cc1`, the inhibition was 3.47%. The same measure for `O=C(NNC(=O)c1ccccc1[N+](=O)[O-])Nc1ccccc1C(F)(F)F`: -6.67%; for `COC(=O)[C@@H]1CC(O)CN1C(=O)C12CC3CC(CC(C3)C1)C2` (stereo partly drawn): 4.2%.

Consider `CCc1c(O)nc(SCC(=O)N2CCCCC2)n(-c2ccccc2C)c1=O`, for which the inhibition was 13%. With `CC(C)(C)n1ncc2c(=O)n(Cc3ccc(Cl)cc3)cnc21` the figure was 33.8%; with `COc1ccc2nc(Nc3nc(-c4ccncc4)cs3)sc2c1`, 53%; with `CCOC(=O)C1(CCOC)CCN(Cc2ccc(C(=O)OC)cc2)CC1`, 74.5% (active). Turning to `Cc1ccc(C(=O)NC2CCN(C(=O)Nc3ccc(F)cc3)CC2)cc1`, the inhibition was -7.26%. On to `Cc1cccc(C)c1Nc1nnc(SCC(=O)Nc2sccc2C#N)s1`, for which the inhibition was -3.87%.

`CCn1ccnc1CNC(=O)CC1C(=O)NCCN1CCCc1ccccc1` (stereo not drawn): the inhibition was 12.9%. With `CC(C)C(=O)Nc1nnc(SCC(=O)N2C(C)CCCC2C)s1` (stereo not drawn) the figure was -4.35%. The same measure for `COc1ccc(/C=C2\SC(=O)N(CCC(=O)NC3CCS(=O)(=O)C3)C2=O)cc1` (stereo not drawn): 65.1% (active); for `CCCCOP(=O)(c1ccc(N(C)C)cc1)C(O)c1cc(OC)ccc1OC` (stereo not drawn): -2.17%; for `Cc1nn2c(NCCN(C)C)c3c(nc2c1-c1ccccc1)CCC3`: -1.35%. With `Cc1ccc(F)c(NC(=O)CCc2ccccc2)c1` the figure was 70.1% (active). For `C=C1/C(=C\C=C2\CCCC3(C)C2CCC3C(C)/C=C/C(O)C2CC2)CC(O)CC1O` (stereo not drawn), the inhibition is -5.18%. For `Cc1cccc(NC(=O)c2nc(S(=O)(=O)Cc3ccccc3)ncc2Cl)c1`, the inhibition was 34.1% (active).

Regarding `O=C(Cc1c(O)c2ccccc2[nH]c1=O)NCc1ccccc1`, the inhibition is -13.9%. With `O=C(CN1C(=O)COc2ccc(Cl)cc21)N1CCOCC1` the figure was -1.98%. With `Nc1nc(-c2sc3nc4c(cc3c2N)CCCC4)nc(N2CCOCC2)n1` the figure was 58.2% (active); with `CC(=O)c1cccc(NC(=S)N2CCN(S(C)(=O)=O)CC2)c1`, -3.09%; with `O=C(NCc1ccco1)C(=O)c1cn(CC(=O)N2CCCCCC2)c2ccccc12`, 27.2%. With `Cc1cc(N/C=C\C(=O)c2ccc(Cl)c(Cl)c2)no1`, the inhibition was 59.9% (active).

With `Cc1cccc(NC(=O)C(C)SCc2ccccc2)c1` (stereo not drawn), the inhibition was 30.2%. With `Oc1ccc(N=Cc2sc3ccccc3c2Cl)cc1` the figure was 77.5% (active); with `COc1ccc(C(=O)NC(=S)Nc2ccc(N3CCCC3)cc2)cc1OC`, 11.5%. With `c1ccc(-n2ncc3c2ncn2c(C4CCCCC4)nnc32)cc1` the figure was 11.5%; with `O=C(Nc1nnc(-c2ccccc2)o1)c1cc(-c2cccs2)nc2ccccc12`, -9.05%.

Turning to `CC(=O)NC1CCN(CC(=O)Nc2nccs2)CC1`, the inhibition was -3.57%. With `Cc1cc(=O)[nH]c(SCC(=O)N2c3ccccc3CC2C)n1` (stereo not drawn), the inhibition was -7.96%. With `Cc1nn(CC(=O)NCC2CCCO2)c(=O)c2cc3ccccc3n12` (stereo not drawn) the figure was 1.03%; with `O=C(Nc1ccccc1)/C(=C/c1ccc([N+](=O)[O-])cc1)NC(=O)c1ccccc1`, 0.876%; with `CCN1CCN(C2CCCCC2NS(=O)(=O)c2ccc(Cl)cc2)CC1` (stereo not drawn), -12.5%. With `CCCc1cc(C(=O)N2CCCC(CO)(CCCc3ccccc3)C2)n(C)n1` (stereo not drawn) the figure was -8.83%; with `CC(C)(C)C(=O)Nc1ccc(-c2cn3cccnc3n2)cc1`, 32.2%; with `O=C(/C=C/c1ccc(OCc2c(F)cccc2Cl)cc1)N1CCOCC1`, 54.8%. For `CCS(=O)(=O)N1CCC(N2CCN(c3ccccc3)CC2)CC1`, the inhibition is -4.18%. The same measure for `COc1ccc(C(CNC(=O)c2cc3c(s2)CCCC3)N2CCOCC2)cc1` (stereo not drawn): -16.3%. Take `O=C(CSc1nnc(-c2ccc([N+](=O)[O-])cc2)o1)Nc1ccccn1`: the inhibition was 88.1% (active). For the compound `CC(C)C(=O)Nc1c(C(=O)c2ccc(F)cc2)oc2ccccc12`, the inhibition was -3.91%.

`N#C/C(=C\c1cccnc1)C(=O)Nc1ccc(SC(F)F)cc1`: the inhibition is 36.4%. `CCCc1ccc(OCCNC(=O)c2ccco2)cc1`: the inhibition was 78.3% (active). The same measure for `COc1ccc(-c2noc(COc3ccc(Cl)c(C)c3)n2)cc1`: 25.5% (active); for `C=CCn1c(=NC(=O)c2ccc(S(=O)(=O)N3CCCC3)cc2)sc2cc(NC(C)=O)ccc21`: -8.21%; for `Cc1cccc(CC(=O)N2CCN=C2SCc2ccc([N+](=O)[O-])cc2)c1`: 2.92%. With `Cc1ccc(NC(=O)C2CCCN2C(=O)OCc2ccccc2)cc1C` (stereo not drawn) the figure was -4.8%; with `Cc1ccc2ccc3c(c2n1)NS(=O)(=O)c1ccccc1-3`, -4.77%.

The values above are taken from PubChem BioAssay AID2315 (National Center for Advancing Translational Sciences (NCATS), 2010).
